Growth data for 13 compounds are collected here from PubChem BioAssay (NCI).

About 83,000 compounds went through this panel and 20% of them were active in at least one assay; those are over-represented in the sample as a whole.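 How to read the values: 0–100, growth inhibition (40 = 60% inhibited); 0, no net growth; -100 to 0, cell death (-40 = 40% of starting cells died; -100 = all dead).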 Unmarked numbers belong to inactive results. Active and inactive are the calls of the source. Rule for the calls: active = growth percent below 10; inactive = the rest.

Some test systems named below: SK-MEL-2 melanoma; EKVX NSCLC; SN12C renal; UO-31 renal; TK-10 renal; ACHN renal; CAKI-1 renal; A498 renal; CCRF-CEM leukemia; MOLT-4 leukemia.
What all share (assay): NCI-60 one-dose screen, 48 h (100 = growth as untreated, 0 = no growth, -100 = all killed)
Common to all, as to conditions: 10 µM unless noted

Turning to `CCC(CC)C(=O)OC(C)COc1ccc(C(C)(C)C)cc1` (stereo not given), the growth is 101% in the test on SK-MEL-2 melanoma; 105% in the test on EKVX NSCLC; 99.4% in the test with SN12C renal; 97.3% with UO-31 renal; 97% in the test on TK-10 renal; 102% in the test with ACHN renal. For the same compound, the growth in the test with CAKI-1 renal is 98.8%; in the test on A498 renal, 87.8%; in the test on CCRF-CEM leukemia, 93%; in the test on MOLT-4 leukemia, 82.7%.

Turning to `CC1(n2nnnc2N2CCCN(c3ncccc3N)CC2)CCC1`, the growth with SK-MEL-2 melanoma is 110%; in the test with EKVX NSCLC, 97.5%; in the test with SN12C renal it was 95.7%; in the test on UO-31 renal, 92.4%; in the test on TK-10 renal, 99%; with ACHN renal, 99.2%. The growth in the test with CAKI-1 renal is 90.7%; with A498 renal it was 93.3%; in the test on CCRF-CEM leukemia, 103%; in the test with MOLT-4 leukemia, 99.3%.

As for `COc1ccc(O)c(-c2cc(-c3ccc(Cl)cc3)c(C#N)c(=O)[nH]2)c1`, the growth was 37.9% with SK-MEL-2 melanoma; 105% in the test on EKVX NSCLC; 77% in the test on SN12C renal; 55% in the test on UO-31 renal; 87.3% with TK-10 renal; 78.1% with ACHN renal. Further, the growth in the test on CAKI-1 renal is 73.3%; in the test on A498 renal it was 79.6%; with CCRF-CEM leukemia, 37.2%; in the test on MOLT-4 leukemia it was 57.8%.

For `O=C(NO)c1ccc(Cn2c(=O)n(CCc3ccc(O)cc3)c(=O)c3ccccc32)cc1`, the growth in the test with SK-MEL-2 melanoma was 74.5%; in the test on EKVX NSCLC, 76.7%; with SN12C renal, 79%; with UO-31 renal, 88.6%; in the test on TK-10 renal, 84.7%; in the test with ACHN renal, 91.1%. For the same compound, the growth is 95.2% with CAKI-1 renal, 45.7% with A498 renal, 9.36% (active) in the test with CCRF-CEM leukemia and 15.9% in the test with MOLT-4 leukemia.

`COc1ccc(C2c3ccccc3NC(=O)N2C2CCN(C)CC2)c(OC)c1` (stereo not given): the growth with SK-MEL-2 melanoma was 108%; with EKVX NSCLC, 87%; with SN12C renal, 95.6%; in the test with UO-31 renal it was 89.7%; with TK-10 renal, 98.1%; in the test on ACHN renal it was 103%. Moreover, the growth was 102% in the test with CAKI-1 renal, 102% in the test on A498 renal, 106% in the test on CCRF-CEM leukemia and 99.5% with MOLT-4 leukemia.

`N#Cc1cnc2cc(OC[C@@H](O)CO)c(NC(=O)CC3CSSC3)cc2c1Nc1ccc(OCc2cccc(F)c2)c(Cl)c1`: the growth is -67.7% (active) with SK-MEL-2 melanoma; -68% (active) with EKVX NSCLC; -70.3% (active) in the test on SN12C renal; 50.5% in the test on UO-31 renal; -60.5% (active) with TK-10 renal; 3.6% (active) in the test on ACHN renal. The growth in the test on CAKI-1 renal was 62.7%; with A498 renal, -62% (active); with CCRF-CEM leukemia, -46.4% (active); with MOLT-4 leukemia, -50.4% (active).

For the compound `Cc1csc(Nc2nc(-c3cccc(Br)c3)nc(C(Cl)(Cl)Cl)n2)n1`, the growth with SK-MEL-2 melanoma is 104%; in the test with EKVX NSCLC it was 22.8%; in the test on SN12C renal, 78.5%; in the test on UO-31 renal, 49.4%; with TK-10 renal it was 49.9%; in the test on ACHN renal, 0.817% (active). For the same compound, the growth was 21.6% with CAKI-1 renal, 31.5% with A498 renal, 91.4% in the test on CCRF-CEM leukemia and 80.7% in the test with MOLT-4 leukemia.

`Cc1cc2nc3c4cc(Cl)ccc4n(CCN(C)C)c3nc2cc1C`: the growth is 43.6% in the test on SK-MEL-2 melanoma; 20.4% in the test on EKVX NSCLC; 17.7% in the test with SN12C renal; -45% (active) in the test on UO-31 renal; 19.4% in the test with TK-10 renal; -10% (active) in the test on ACHN renal. Besides, the growth with CAKI-1 renal was -7.17% (active); with A498 renal, 73.9%; in the test on CCRF-CEM leukemia, 24.6%; in the test on MOLT-4 leukemia, 2.26% (active).

Consider `Brc1ccc(Cn2nnnc2-c2ccn(-c3ccccc3)n2)cc1`, for which the growth in the test on SK-MEL-2 melanoma was 63.5%; with EKVX NSCLC, 69.8%; in the test on SN12C renal, 68.5%; in the test with UO-31 renal, 69.2%; in the test on TK-10 renal it was 77.6%; with ACHN renal, 70.7%. The growth was 58.2% in the test on CAKI-1 renal, 52.5% in the test with A498 renal, 56.7% in the test on CCRF-CEM leukemia and 52.4% in the test with MOLT-4 leukemia.

On to `CN1CCN(CCOc2ccc(-c3cnc4c(-c5cccc(F)c5)cnn4c3)cc2)CC1`, for which the growth with SK-MEL-2 melanoma is 97.8%; with EKVX NSCLC it was 76.3%; in the test on SN12C renal, 60.6%; in the test with UO-31 renal it was 39.2%; in the test with TK-10 renal, 102%; in the test with ACHN renal, 70.2%. For the same compound, the growth is 64.5% in the test on CAKI-1 renal, 45.2% in the test with A498 renal, 20.9% with CCRF-CEM leukemia and 16.6% in the test on MOLT-4 leukemia.

In the case of `C/C(=N\NC(=O)C(C)SC(C)C(=O)N/N=C(\C)c1cccnc1)c1cccnc1` (stereo not given), the growth in the test with SK-MEL-2 melanoma is 93.8%; in the test on EKVX NSCLC it was 100%; with SN12C renal, 106%; with UO-31 renal, 81%; with TK-10 renal, 106%; in the test with ACHN renal, 106%. In addition, the growth in the test with CAKI-1 renal was 97.7%; with A498 renal, 88.2%; in the test on CCRF-CEM leukemia, 99.4%; in the test on MOLT-4 leukemia, 86.7%.

As to `N#Cc1cnc2cc(OC[C@@H](O)CO)c(NC(=O)C3CCCC3)cc2c1Nc1ccc(OCc2cccc(F)c2)c(Cl)c1`, the growth in the test on SK-MEL-2 melanoma is -56.9% (active); in the test on EKVX NSCLC, -36.8% (active); in the test on SN12C renal, 13.8%; with UO-31 renal it was 35.3%; in the test with TK-10 renal, 29.5%; with ACHN renal, 40.2%. Further, the growth in the test with CAKI-1 renal is 59.4%; with A498 renal, 55.5%; in the test with CCRF-CEM leukemia, -26.8% (active); in the test on MOLT-4 leukemia, 6.26% (active).

On to `O=S(=O)(NCCNc1cc(-c2cn(-c3ccccc3)nc2-c2cccc(O)c2)ccn1)c1ccccc1`, for which the growth is 66.3% in the test on SK-MEL-2 melanoma; 73.1% in the test on EKVX NSCLC; 63.4% in the test with SN12C renal; 37.4% in the test on UO-31 renal; 67.1% with TK-10 renal; 57.8% in the test with ACHN renal. The growth was 60.8% in the test with CAKI-1 renal, 70.5% in the test on A498 renal, 27.6% in the test on CCRF-CEM leukemia and 25.1% in the test on MOLT-4 leukemia.
